The assay deals with Rap guanine nucleotide exchange factor 4 (Homo sapiens) (UniProt Q8WZA2). In words: Confirmatory qHTS for antagonist of cAMP-regulated guanine nucleotide exchange factor 4 (EPAC2) (AID 1645885). Also: nearly all actives have a fitted effect of over 25% in size. Conditions: EPAC2 Rap1B-BODIPY-GDP exchange fluorescence, biochemical; series mostly up to 114 µM. (In general: qHTS replaces the single test concentration by a dilution series.)

Values joined by “and” are separate entries in the source; they are usually repeats but may differ in a detail not shown here. Equal entries are not always repeated. Results filed as inconclusive are left out. The source holds several records for some structures; these can differ, active in one and inactive in another. Active and inactive are the calls of the source. Calls follow the shape of the dose curve; as a rule, active = well fitted inhibition curve with a large enough effect; inconclusive = small, poorly fitted or top-dose-only effect; inactive = no such curve, though single readings can be large or run the other way.
Potency is read from the fitted curve at half-maximal effect.

Chain of Rap guanine nucleotide exchange factor 4 (Homo sapiens) (Q8WZA2 whole entry, looked up): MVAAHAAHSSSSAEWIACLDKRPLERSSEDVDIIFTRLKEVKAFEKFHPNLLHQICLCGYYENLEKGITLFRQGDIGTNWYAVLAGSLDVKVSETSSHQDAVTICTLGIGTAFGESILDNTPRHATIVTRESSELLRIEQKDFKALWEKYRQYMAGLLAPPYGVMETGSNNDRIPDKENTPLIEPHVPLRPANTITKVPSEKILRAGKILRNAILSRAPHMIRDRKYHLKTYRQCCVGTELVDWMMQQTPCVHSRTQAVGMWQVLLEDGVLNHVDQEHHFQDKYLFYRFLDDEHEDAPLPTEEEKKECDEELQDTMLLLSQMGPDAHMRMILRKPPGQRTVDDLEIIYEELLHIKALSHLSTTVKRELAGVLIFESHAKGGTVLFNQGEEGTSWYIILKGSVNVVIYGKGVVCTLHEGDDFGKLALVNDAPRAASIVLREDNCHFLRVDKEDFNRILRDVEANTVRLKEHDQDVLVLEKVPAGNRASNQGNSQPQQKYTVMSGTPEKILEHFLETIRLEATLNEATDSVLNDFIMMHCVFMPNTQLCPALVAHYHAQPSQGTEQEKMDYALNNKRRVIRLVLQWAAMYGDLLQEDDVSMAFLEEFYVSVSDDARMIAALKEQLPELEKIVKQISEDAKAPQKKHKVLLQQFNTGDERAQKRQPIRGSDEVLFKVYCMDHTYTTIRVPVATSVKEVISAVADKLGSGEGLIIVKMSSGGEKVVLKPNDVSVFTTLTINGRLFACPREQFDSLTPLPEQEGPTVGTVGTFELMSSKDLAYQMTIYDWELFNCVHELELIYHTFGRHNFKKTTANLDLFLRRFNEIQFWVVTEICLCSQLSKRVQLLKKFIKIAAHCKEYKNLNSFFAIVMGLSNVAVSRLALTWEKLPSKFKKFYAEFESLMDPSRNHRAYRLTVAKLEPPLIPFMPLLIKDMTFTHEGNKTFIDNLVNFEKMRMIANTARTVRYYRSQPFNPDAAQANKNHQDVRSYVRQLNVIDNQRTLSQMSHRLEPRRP

As for `CC(C)(Sc1ccc(CCN(CCCCC2CCCCC2)C(=O)NC2CCCCC2)cc1)C(=O)O`, the Potency was 44.1 µM (active) and inactive and 39.3 µM (active).

With `CN1CCN(CCCN2c3ccccc3Sc3ccc(C(F)(F)F)cc32)CC1`, the Potency is 24.8 µM (active) and 44.1 µM (active).
